Experimental data reported in PubChem BioAssay AID797 (University of Pittsburgh Molecular Library Screening Center, 2007).
The campaign covered roughly 200,000 compounds. About 110 (0.055%) were called active. Cut-off read from the data, not from the text of the source: active = inhibition above about 50%; inactive = the rest. This excerpt belongs to a sample that is enriched for actives.

target: Serine/threonine-protein kinase D1 (Homo sapiens) (UniProt Q15139); experiment: inhibitors of human PKD1 kinase, biochemical, fluorescence polarization (AID 797); conditions: PKD1 kinase fluorescence polarization assay; stronger effect = higher value; concentration not given here
Sequence (Q15139 whole entry, looked up): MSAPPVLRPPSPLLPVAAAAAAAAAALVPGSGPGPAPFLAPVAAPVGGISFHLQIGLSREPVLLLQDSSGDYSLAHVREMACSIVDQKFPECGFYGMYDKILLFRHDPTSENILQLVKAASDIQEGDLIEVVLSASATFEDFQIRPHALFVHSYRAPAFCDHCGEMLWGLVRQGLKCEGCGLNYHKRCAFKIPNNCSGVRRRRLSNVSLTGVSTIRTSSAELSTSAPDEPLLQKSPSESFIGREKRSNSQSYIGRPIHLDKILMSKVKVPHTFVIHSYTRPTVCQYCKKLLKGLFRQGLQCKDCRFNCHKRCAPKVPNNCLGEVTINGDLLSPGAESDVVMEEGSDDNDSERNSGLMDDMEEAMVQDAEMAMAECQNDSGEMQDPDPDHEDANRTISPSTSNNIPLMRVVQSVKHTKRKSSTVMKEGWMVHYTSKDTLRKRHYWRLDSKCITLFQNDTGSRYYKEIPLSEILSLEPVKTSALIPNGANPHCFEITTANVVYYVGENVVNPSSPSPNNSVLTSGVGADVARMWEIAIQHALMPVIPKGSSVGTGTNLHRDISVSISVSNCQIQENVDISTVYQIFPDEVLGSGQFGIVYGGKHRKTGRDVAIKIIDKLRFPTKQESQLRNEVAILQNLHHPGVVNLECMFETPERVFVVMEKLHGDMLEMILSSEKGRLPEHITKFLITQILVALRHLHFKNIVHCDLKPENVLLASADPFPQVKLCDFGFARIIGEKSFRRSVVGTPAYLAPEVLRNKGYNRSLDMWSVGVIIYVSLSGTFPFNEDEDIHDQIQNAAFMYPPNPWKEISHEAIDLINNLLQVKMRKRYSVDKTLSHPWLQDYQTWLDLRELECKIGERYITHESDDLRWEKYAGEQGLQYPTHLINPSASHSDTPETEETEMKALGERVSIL

inhibition, active:
COc1ccc(Nc2cc(C)nc(-n3nc(C)cc3C)n2)cc1 56.8%
COc1ccccc1C(=O)NN1C(=O)C2C3C=CC(O3)C2C1=O (stereo not drawn) 52.7%

inhibition, inactive:
O=C(Nc1nnc(Cc2ccc(Cl)cc2)s1)c1cccnc1 -1.74%
CC(=O)c1ccc(Oc2cc(C)nc(-n3nc(C)cc3C)n2)cc1 -3.62%
Cc1c(Br)c([N+](=O)[O-])nn1CC(=O)N1CCN(Cc2ccccc2)CC1 6.58%
CCO[C@H]1OC(C(=O)O)=C[C@@H](C2CCCCC2)[C@@H]1CCCO 1.68%
COc1ccc(NC(=O)CCNS(=O)(=O)c2ccc3c(c2)c(=O)n(C)c(=O)n3C)cc1OC -3.26%
Cc1nnsc1C(=O)Nc1cccc(Cl)c1C -5.78%
Oc1ccc2ccc3cccc[n+]3c2c1 -0.84%
O=[N+]([O-])c1ccccc1SNc1ccccn1 -1.62%
O=C(O)CC(SCC(=O)Nc1ccc(Br)cc1)C(=O)O (stereo not drawn) -6.53%
C=CCNC(=S)N1CCN(CCN=Cc2c(C)[nH]n(-c3ccc([N+](=O)[O-])cc3)c2=O)CC1 -2.35%
O=C(N1CCCC1)C12CC3CC(C1)CC(C(=O)N1CCCC1)(C3)C2 -14.2%
COc1ccc(CCNC(=O)COC(=O)C2CCCCC2)cc1 1.52%
S=C1NC(c2ccccc2)=NCN1c1ccc(Br)cc1 0.72%
Cn1cc(/C=C/c2nc3ccccc3c(=O)n2-c2cccc([N+](=O)[O-])c2)c2ccccc21 -2.78%
O=C(Cc1cccs1)Nc1cccc(-c2nc3ccccc3[nH]2)c1 -1.91%
COc1ccc(NC(=O)CC2C(=O)OCC3CCCCN32)cc1Cl (stereo not drawn) -6.39%
Cc1ccc(-n2cc(CN(C)Cc3nccn3C)c(-c3cccc(C)c3)n2)cc1 -5.32%
Cc1cc(C)c(C#N)c(SCC(=O)NN2CC(=O)N(c3ccccc3F)CC2=O)n1 -3.74%
CC1(C)C(C=C(Cl)Cl)C1C(=O)N(Cc1ccc(Cl)cc1)C1CCS(=O)(=O)C1 (stereo not drawn) 0.63%
O=C(O)Cc1ccc(NCc2ccccc2Cl)cc1 0.93%
CCOc1cc2[nH]c(=S)n(Cc3ccc(C(=O)NCCOC)cc3)c(=O)c2cc1OCC -4.22%
COc1c(C)cc(C(=O)C2CCCN(S(=O)(=O)c3c(C)noc3C)C2)cc1C (stereo not drawn) 11.5%
COc1ccc(S(=O)(=O)Nc2cccnc2)c(Cl)c1Cl -2.39%
Cc1ccc2c(=O)oc(N(C)C)nc2c1 1.27%
C#CCOCCOCCOCCNc1nc(N2CCN(C(=O)[C@H](CCCCN)n3cc([C@@H](N)C(C)CC)nn3)CC2)nc(N2CCN(C(=O)[C@H](Cc3ccc(O)cc3)n3cc([C@@H](N)C(C)CC)nn3)CC2)n1 (stereo partly drawn) -0.05%
CCOc1ccc(-c2c(C)n([O-])c3c([n+]2=O)CCCC3)cc1 -3.86%
Cc1c(C(=O)NCCN2C(=O)S/C(=C\c3cccs3)C2=O)cccc1[N+](=O)[O-] 8.76%
COc1ccc(/C=N/n2c(C)cc(C)cc2=O)cc1 -7.11%
CCN(CC)CCOCCOc1ccc(Cl)c2ccccc12 -3.28%
Cc1ccc(NC(=O)Nc2nnc(-c3ccncc3)s2)cc1 2.87%
CCc1c(C)nc2c(OC)cccc2c1Cl -2.35%
CCOC(=O)c1c(NC(=O)C2CCN(S(=O)(=O)c3ccc(Cl)cc3)CC2)sc2c1CCCC2 8.85%
CC(=O)Nc1ccc(S(=O)(=O)N(CCc2ccccc2)CC(=O)N/N=C/c2ccc(C(=O)O)cc2)cc1 5.13%
CC(C)NC(=S)Nc1cccc2cnccc12 -7.44%
Cc1ccc(NC(=O)C(=O)NCC2CCN(C(=O)c3cccc([N+](=O)[O-])c3)CC2)cc1 4.77%
CCc1cc(C(N)=O)c(NC(=O)c2ccc(OC)cc2)s1 -8.2%
Cc1cccc(NC(=O)c2nnn(-c3cccc(C(F)(F)F)c3)c2N)c1 -0.25%
Cc1ccc(/C=C/C(=O)Nc2cc(S(=O)(=O)N3CCCCCC3)ccc2OCC(F)(F)F)o1 -9.11%
S=C(NC1CCCCC1)NN1CCOCC1 -5.63%
Cc1ccc(C(=O)CNc2ccc(F)cc2)cc1 -19.1%
COc1ccc(NC(=S)NCc2cccs2)c(OC)c1 7.19%
Cc1ccc(NC(=S)N(CCCN2CCC(C)CC2)Cc2ccco2)cc1 2.06%
CCCCCC1CCC(c2nnc(SCC(C)=O)o2)CC1 (stereo not drawn) -8%
CCN1/C(=C\c2ccc3ccccc3[n+]2CC)Sc2cc(C)ccc21 -5.46%
Cc1nc(-c2ccc(Cl)cc2)sc1C(=O)CBr 2.56%
O=[N+]([O-])c1cc(S(=O)(=O)N2CCCC2)ccc1NN=C1CCCC1 2.42%
Cc1ccc(-c2c(C)n([O-])c3c([n+]2=O)CCC3)cc1 -5.77%
O=C1CN(C(=O)COC(=O)c2cnc(Cl)c(Cl)c2)c2ccccc2N1 1.7%
Cc1noc(C)c1S(=O)(=O)N1CCCC(C(=O)Nc2nccs2)C1 (stereo not drawn) -0.06%
CCN(CC)CCNC(=O)CCCCCn1c(=O)[nH]c2cc(C(=O)OC)ccc2c1=O -5.2%
CNC(=O)COC(=O)c1cc(-c2ccc(OC)cc2)nc2ccccc12 -3.14%
COc1ccc(OCC(=O)NN2Cc3ccccc3C2=N)cc1 8.39%
CC1(C)CC(=O)C(N=Nc2ccc(S(=O)(=O)N3CCCCCC3)cc2)=C(O)C1 4.42%
Cn1nccc1CNC(=O)c1ccnn1C -0.52%
CN(C)/C=C(\C#N)C(=O)c1cccnc1Oc1cccc(F)c1 5.99%
O=C(NCCN1CCOCC1)Nc1cccc(Cl)c1 -8.08%
